Test results reported in PubChem BioAssay AID1159580 (chemical genetic matrix, 2015).
“And” between values parts separate entries of the source, which are not always exact repeats. Equal entries are not always repeated. About 2,000 (36%) of roughly 5,500 compounds were called active. Roughly 18% stayed inconclusive and do not appear here. No stated cut-off is given here; in the data, active means normalized growth mostly below about 0.91 (no sharp cut-off); inconclusive means no clear call, values can overlap the other calls; inactive means mostly above about 0.92. The list shows a part of the results.

Assay: chemical genetic growth profiling, strain panel (AID 1159580);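 further: tested at 20 µM; growth read once vehicle control cultures reached saturation at 30 °C; 1 = growth at the plate median or of vehicle wells; lower values mean less growth of the strain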
Details: S. cerevisiae deletion strains, growth OD

Measured: normalized growth

NC(=O)N1c2ccccc2C=Cc2ccccc21
inactive: locus YAL013W, strain DEP1, hits give low values 1 | locus YAL021C, strain ccr4, hits give low values 1.03 | locus YAL026C, strain drs2, hits give low values 1.02 | locus YAL030W, strain snc1, hits give low values 1.04 | locus YAL040C, strain CLN3, hits give low values 1.01 | locus YBL061C, strain skt5, hits give low values 1.03 | locus YBR009C, strain hhf1, hits give low values 1.02 | locus YBR021W, strain FUR4, hits give low values 1.03 | locus YBR023C, strain chs3, hits give low values 1.02 | locus YBR171W, strain sec66, hits give low values 1.03 | locus YBR229C, strain ROT2, hits give low values 1.03 | locus YBR231C, strain swc5, hits give low values 1.04 | locus YBR279W, strain paf1, hits give low values 1.02 | locus YCL011C, strain gbp2, hits give low values 1.02 | locus YCL016C, strain dcc1, hits give low values 1.02 | locus YCL029C, strain bik1, hits give low values 1.01 | locus YCL061C, strain MRC1, hits give low values 1.02 | locus YCL069W, strain vba3, hits give low values 1.03 | locus YCR088W, strain abp1, hits give low values 1.01 | locus YDL005C, strain med2, hits give low values 1.02 | locus YDL035C, strain GPR1, hits give low values 1.07 | locus YDL040C, strain nat1, hits give low values 1.03 | locus YDL074C, strain BRE1, hits give low values 1.03 | locus YDL101C, strain DUN1, hits give low values 1.01 | locus YDL185W, strain tfp1, hits give low values 0.963 | locus YDL192W, strain arf1, hits give low values 0.996 | locus YDR001C, strain nth1, hits give low values 1.01 | locus YDR069C, strain doa4, hits give low values 1.04 | locus YDR101C, strain arx1, hits give low values 1.01 | locus YDR137W, strain rgp1, hits give low values 1.07 | locus YDR159W, strain sac3, hits give low values 1.03 | locus YDR162C, strain NBP2, hits give low values 1.03 | locus YDR195W, strain ref2 1.06 | locus YDR297W, strain sur2, hits give low values 1.02 | locus YDR318W, strain mcm21, hits give low values 1.01 | locus YDR334W, strain swr1, hits give low values 1.03 | locus YDR335W, strain msn5, hits give low values 1.02 | locus YDR363W, strain ESC2, hits give low values 1 | locus YDR388W, hits give low values 1.01 | locus YDR392W, strain spt3, hits give low values 0.984 | locus YDR502C, strain sam2, hits give low values 0.993 | locus YEL003W, strain gim4, hits give low values 1.02 | locus YEL037C, strain rad23, hits give low values 1.02 | locus YEL061C, strain CIN8 (second series), hits give low values 1.01 | locus YEL061C, strain CIN8, hits give low values 1.01 | locus YER002W, strain NOP16, hits give low values 1.04 | locus YER015W, strain faa2, hits give low values 1.03 | locus YER016W, strain bim1, hits give low values 1.02 | locus YER110C, hits give low values 0.979 | locus YER111C, strain swi4, hits give low values 1.03 | locus YER155C, strain BEM2 (second series), hits give low values 1.01 | locus YER155C, strain BEM2, hits give low values 1.01 | locus YER167W, strain BCK2, hits give low values 1.01 | locus YFR010W, strain ubp6, hits give low values 1.05 | locus YGL078C, strain dbp3, hits give low values 0.991 | locus YGL086W, strain mad1, hits give low values 1.01 | locus YGL167C, strain pmr1, hits give low values 1.03 | locus YGL173C, strain kem1, hits give low values 1.04 | locus YGL227W, strain vid30, hits give low values 1.01 | locus YGL240W, strain doc1, hits give low values 1.02 | locus YGL248W, strain PDE1, hits give low values 1.05 | locus YGL253W, strain hxk2, hits give low values 1.01 | locus YGR078C, strain PAC10, hits give low values 1.02 and 1.01 | locus YGR135W, strain pre9, hits give low values 0.99 | locus YGR252W, strain gcn5, hits give low values 1.06 | locus YHR013C, strain ard1, hits give low values 1.02 | locus YHR027C, strain rpn1, hits give low values 1.02 | locus YHR030C, strain SLT2, hits give low values 1.01 and 1 | locus YHR079C, strain IRE1 (second series), hits give low values 0.98 | locus YHR079C, strain IRE1, hits give low values 0.99 | locus YHR094C, strain hxt1, hits give low values 1 | locus YHR129C, strain ARP1, hits give low values 0.997 | locus YHR142W, strain chs7, hits give low values 1.02 | locus YHR200W, strain rpn10, hits give low values 0.995 | locus YIL066C, strain RNR3, hits give low values 1.04 | locus YIL073C, strain SPO22, hits give low values 1.05 | locus YIL125W, strain kgd1, hits give low values 1 | locus YIR030C, strain dcg1, hits give low values 0.976 | locus YJL092W, strain hpr5, hits give low values 1.03 | locus YJL095W, strain BCK1 (second series), hits give low values 1.03 | locus YJL095W, strain BCK1, hits give low values 0.972 and 0.988 | locus YJL115W, strain asf1, hits give low values 1.03 | locus YJL129C, strain trk1, hits give low values 1.04 | locus YJL134W, strain LCB3, hits give low values 1.02 | locus YJL154C, strain vps35, hits give low values 1.01 | locus YJL164C, strain tpk1, hits give low values 1.01 | locus YJL166W, strain qcr8, hits give low values 1.02 | locus YJL168C, strain set2, hits give low values 0.994 | locus YJL187C, strain SWE1 (second series), hits give low values 1.02 | locus YJR043C, strain POL32, hits give low values 1.09 | locus YJR066W, strain TOR1, hits give low values 0.99 | locus YKL009W, strain mrt4, hits give low values 0.918 | locus YKL068W, hits give low values 1.01 | locus YKL085W, strain MDH1 (second series), hits give low values 0.986 | locus YKL085W, strain MDH1, hits give low values 0.986 | locus YKL160W, strain elf1, hits give low values 1.03 | locus YKR001C, strain vps1, hits give low values 0.989 | locus YKR026C, strain gcn3, hits give low values 1.01 | locus YKR091W, strain srl3, hits give low values 1.01 | locus YLL001W, strain dnm1, hits give low values 1.02 | locus YLL026W, hits give low values 1.03 | locus YLL041C, strain sdh2, hits give low values 1.02 | locus YLR027C, strain aat2, hits give low values 1.02 | locus YLR039C, strain RIC1, hits give low values 1.09 | locus YLR058C, strain SHM2, hits give low values 1.01 | locus YLR102C, strain apc9, hits give low values 1.01 | locus YLR113W, strain HOG1, hits give low values 0.972 | locus YLR221C, strain rsa3, hits give low values 1.01 | locus YLR258W, strain gsy2, hits give low values 1.02 | locus YLR262C, strain YPT6 (second series), hits give low values 1.03 | locus YLR262C, strain YPT6, hits give low values 1.1 | locus YLR268W, strain sec22, hits give low values 0.993 | locus YLR320W, strain mms22, hits give low values 1.03 | locus YLR330W, strain CHS5, hits give low values 1 | locus YLR342W, strain FKS1 (second series), hits give low values 1.12 | locus YLR342W, strain FKS1, hits give low values 1.03 | locus YLR357W, strain rsc2, hits give low values 1.09 | locus YLR370C, strain arc18, hits give low values 1.02 | locus YLR371W, strain rom2, hits give low values 0.994 | locus YLR384C, strain iki3, hits give low values 1.02 | locus YLR418C, strain cdc73, hits give low values 0.959 | locus YML016C, strain PPZ1, hits give low values 1.02 | locus YML032C, strain rad52, hits give low values 1 | locus YML120C, strain ndi1, hits give low values 1.03 | locus YML124C, strain tub3, hits give low values 0.998 | locus YMR058W, strain fet3, hits give low values 1.01 | locus YMR078C, strain ctf18, hits give low values 0.989 | locus YMR125W, strain sto1, hits give low values 1.03 | locus YMR129W, hits give low values 1.01 | locus YMR205C, strain PFK2, hits give low values 1.03 | locus YMR223W, strain ubp8, hits give low values 0.993 | locus YMR231W, strain pep5, hits give low values 1.03 | locus YMR263W, strain SAP30, hits give low values 1.01 | locus YMR307W, strain GAS1, hits give low values 1.18 | locus YNL067W, strain RPL9B, hits give low values 1.02 | locus YNL071W, strain lat1, hits give low values 1.02 | locus YNL128W, strain TEP1, hits give low values 1 | locus YNL175C, strain NOP13, hits give low values 1.05 | locus YNL183C, strain NPR1, hits give low values 0.948 | locus YNL197C, strain WHI3, hits give low values 1.03 | locus YNL209W, strain ssb2, hits give low values 1.02 | locus YNL224C, strain SQS1, hits give low values 1.02 | locus YNL233W, strain BNI4, hits give low values 0.981 | locus YNL248C, strain rpa49, hits give low values 1.05 | locus YNL250W, strain rad50, hits give low values 0.98 | locus YNL271C, strain bni1, hits give low values 0.977 | locus YNL298W, strain CLA4, hits give low values 0.976 | locus YNL307C, strain MCK1, hits give low values 1 | locus YNL322C, strain KRE1 (second series), hits give low values 1.03 | locus YNL322C, strain KRE1, hits give low values 1.01 | locus YNR049C, strain mso1, hits give low values 1.03 | locus YNR052C, strain pop2, hits give low values 0.994 | locus YOL006C, strain TOP1, hits give low values 1.02 | locus YOL012C, strain htz1 1.53 | locus YOL147C, strain pex11, hits give low values 0.998 | locus YOR001W, strain rrp6, hits give low values 1.04 | locus YOR061W, strain CKA2, hits give low values 1.01 | locus YOR069W, strain VPS5, hits give low values 1.04 | locus YOR070C, strain gyp1, hits give low values 1.03 | locus YOR080W, strain dia2, hits give low values 1.04 | locus YOR083W, strain WHI5 (second series), hits give low values 0.999 | locus YOR083W, strain WHI5, hits give low values 1.03 | locus YOR106W, strain vam3, hits give low values 1.04 | locus YOR136W, strain idh2, hits give low values 0.997 | locus YOR144C, strain elg1, hits give low values 1 | locus YOR184W, strain ser1, hits give low values 0.981 | locus YOR231W, strain MKK1, hits give low values 1 | locus YOR265W, strain rbl2, hits give low values 1.03 | locus YOR270C, strain vph1, hits give low values 1.1 | locus YOR290C, strain snf2, hits give low values 1.01 | locus YOR316C, strain cot1, hits give low values 0.998 | locus YPL051W, strain arl3, hits give low values 1.03 | locus YPL055C, strain LGE1, hits give low values 1.01 | locus YPL078C, strain atp4, hits give low values 1.02 | locus YPL106C, strain sse1, hits give low values 1.05 | locus YPL240C, strain hsp82, hits give low values 1.02 | locus YPL241C, strain CIN2, hits give low values 1.02 and 1.01 | locus YPL256C, strain CLN2, hits give low values 1 | locus YPR119W, strain clb2, hits give low values 0.996 | locus YPR141C, strain kar3, hits give low values 0.992 | locus YPR163C, strain tif3, hits give low values 1 | locus YPR167C, strain met16, hits give low values 0.991 | strain wtn01, hits give low values 1.01
